# Compound activity as filed in PubChem.
# IL-1B inflam inh: qHTS for Inhibitors of Inflammasome Signaling: IL-1-beta AlphaLISA Primary Screen; THP-1 LPS/ATP IL-1B secretion, AlphaLISA, 16 h; stronger effect = lower value; activity change, % at 57.5 µM; 4.7% of 360,000 active; in the data active means activity change below about -50%; inconclusive means mostly about -30% to -49%
#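 THP-1 cells pretreated 1 hr with compounds (up to 57.5 uM final), then stimulated with LPS (250 ng/mL final) plus ATP (1.25 mM final); secreted IL-1B measured by AlphaLISA after 16 hr, decreased signal indicating inhibition.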
# MCF10A rereplic: A quantitative high throughput screen for small molecules that induce DNA re-replication in MCF 10a normal breast cells; Potency, µM (series often up to 46.1 µM), usual class: activators; 2.9% of 350,000 active; AID 624296, 2012; MCF 10A DNA re-replication, Hoechst nuclear intensity, 48 h; further: nearly all actives have a fitted effect of over 50% in size
# DT40 TDP1 CPT: qHTS for Inhibitors of human tyrosyl-DNA phosphodiesterase 1 (TDP1): qHTS in cells in presence of CPT; chicken DT40 Tdp1-/-;hTDP1 cells + 20 nM CPT, ATP luminescence, 48 h; 12% of 420,000 active; AID 686979, 2013; Potency, µM (top dose mostly 46.2 µM), actives largely listed as inhibitors; further: nearly all actives have a fitted effect of over 55% in size
#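 Chicken DT40 Tdp1-/- cells complemented with human TDP1, 400 cells/well, exposed to compounds plus 20 nM camptothecin for at least 48 h at 37 C; viability read as ATP content by CellTiter-Glo luminescence.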
# DT40 TDP1 no CPT: qHTS for Inhibitors of human tyrosyl-DNA phosphodiesterase 1 (TDP1): qHTS in cells in absence of CPT. DT40 Tdp1-/- hTDP1 cells, no CPT, ATP luminescence, 48 h. Potency, µM (highest dose often 46.2 µM), actives largely listed as inhibitors. 15% of 420,000 active. AID 686978, 2013; further: nearly all actives have a fitted effect of over 55% in size
#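 No-CPT arm: Tdp1-/-;hTDP1 DT40 cells (400/well) plus compounds, incubated ≥48 hr at 37 °C. Readout CellTiter-Glo luminescence.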
# BCR signal inh: qHTS Assay to Find Inhibitors of Chronic Active B-Cell Receptor Signaling; ABC-DLBCL IkBa-CBG/CBR reporter, luminescence ratio, 4 h; Potency, µM (top dose mostly 46.1 µM), actives largely listed as inhibitors; 0.05% of 340,000 active; active means well fitted inhibition curve with a large enough effect in the signal ratio, with a control signal flat, not every such curve was filed as active; inconclusive means small, poorly fitted or top-dose-only effect, or effect the other way, or a change in a side signal; the % refers to the signal ratio
#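 TMD8 human ABC-DLBCL cells with doxycycline-inducible IκBα–green luciferase fusion and unfused red luciferase, in 0.5% FBS medium; compounds up to 46 uM, 4 h at 37C. Green/red luminescence ratio, filter-overlap corrected, fitted to concentration-response curves.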
# SW480 rereplic: A quantitative high throughput screen for small molecules that induce DNA re-replication in SW480 colon adenocarcinoma cells. Potency, µM (series often up to 46.1 µM), most hits filed as activators. SW480 DNA re-replication, Hoechst DNA content imaging, 48 h. 1.8% of 340,000 active; further: nearly all actives have a fitted effect of over 55% in size
#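 Treated cells incubate 48 hr (37 C, 5% CO2), are stained 40 min with Hoechst, and nuclear fluorescence is enumerated; a rise in nuclei with high DNA signal marks re-replication.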
# Hits are given with their value; n = inactive; u = inconclusive; x = no result given; [ ] = remark or other dose. Most compounds without a hit are left out; they make up all but 19% or so of the library. Unless noted, the call rests on the fitted dose curve; in most records, active means well fitted curve in the direction sought with a large enough effect; inconclusive means small, poorly fitted or top-dose-only effect, or another doubt; inactive means no such curve, though single readings can be large; an effect the other way counts as inactive or inconclusive.
SMILES,IL-1B inflam inh,MCF10A rereplic,DT40 TDP1 CPT,DT40 TDP1 no CPT,BCR signal inh,SW480 rereplic
O=C(CCc1ccccc1)NC(=S)Nc1ccc(S(=O)(=O)N2CCOCC2)cc1,n,u,u,16µM,u,n
CCc1ccc(CNC(=O)CCC(=O)N2Cc3cccc(OC)c3Oc3ncccc32)cc1,n,n,u,u,n,n
COCCCn1c(SCC(=O)Nc2ccccc2OC)nc2c(sc3ccccc32)c1=O,x,x,23µM,26µM,n,x
Cc1ccc(Cn2nnc3c(=O)n(CC(=O)OCc4ccccc4)cnc32)cc1,n,n,18.4µM,16.4µM,u,n
COc1ccc2nc(NC(=O)CSC(C)C(=O)Nc3cc(C)on3)sc2c1 (configuration not stated),n,n,n,n,n,n
Clc1cccc(Cc2c(-c3cccc(Cl)c3)nc3c4ccccc4ccn23)c1,n,x,u,16.4µM,x,x
C=C(C)Cn1c2ccc(NC(=O)CCOCC)cc2c(=O)n1C,n,x,n,n,x,x
COc1ccc(C(=O)/C=C/c2ccc(OC)c(CN3CCOCC3)c2)cc1,-100,u,u,23µM,u,u
CCCCNS(=O)(=O)c1cccc(NC(=O)[C@@H]2O[C@H](CO)[C@H](O)[C@H](O)[C@H]2O)c1,n,x,n,u,x,x
CCCSc1nc2sc3c(c2c(=O)n1-c1ccc(C)c(Cl)c1)CCN(C(C)=O)C3,x,x,23.1µM,23.1µM,x,x
COc1ccc(C(=O)N(Cc2ccccc2)Cc2ccc(OC)c(COc3ccc(NC(C)=O)cc3)c2)cc1,x,x,u,22.4µM,x,x
O=C(NCCc1ccc(Cl)cc1)c1cnccn1,n,n,n,n,u,n
COc1ccc(CN(C(=O)/C=C/C(=O)c2ccc(OC)cc2O)C(C(=O)NC2CCCCC2)c2ccncc2)cc1 (configuration not stated),u,n,u,u,n,u
COc1ccc(C2CC(c3ccccc3Br)=NN2c2ccc(S(N)(=O)=O)cc2)cc1 (configuration not stated),n,u,n,n,u,3.66µM
COc1ccccc1C(=O)Nc1c(C(=O)N(CCN(C)C)Cc2ccco2)oc2ccccc12,u,u,9.2µM,12µM,u,n
Cc1ccc(S(=O)(=O)N(C)CC(=O)Nc2ccc3c(c2)OCO3)cc1,n,n,n,n,n,n
O=C(NCCN1CCOCC1)c1cccc(S(=O)(=O)NCc2ccccc2)c1,n,n,n,n,n,n
NS(=O)(=O)c1ccc(CNS(=O)(=O)Cc2ccc(Cl)cc2)cc1,n,n,n,n,n,n
COc1ccc(C2CC(=O)Oc3c(C(CCN4CCN(c5ccccc5)CC4)c4ccc(N(C)C)cc4)c(OC)cc(OC)c32)cc1 (configuration not stated),n,n,n,u,n,n[9.22 µM]
CCOC(=O)C1CCCN(C(=O)c2cc(Nc3ccc(OC)cc3OC)nc3ccccc23)C1 (configuration not stated),n,n,16µM,21µM,u,n
COc1ccc(C2C(C(C)=O)=C(C)N=c3s/c(=C\c4cc(C)n(C)c4C)c(=O)n32)c(OC)c1 (configuration not stated),n,u,u,u,n,n
CCNC(=O)C1CCCN(C(=O)c2ccccc2)CC1 (configuration not stated),n,x,n,n,x,x
COc1cc(/C=C/C(=O)c2ccc3c(c2)OCCO3)cc(Br)c1OCC(=O)N(C)C,-104.1,u,8.2µM,7.31µM,u,4.61µM
C#CC(=O)CCC1CCCN1C(=O)OC(C)(C)C (configuration not stated),n,u,15µM,u,n,n
O=c1oc(CCO)cc2ccc(C#Cc3ccsc3)cc12,n,n,u,u,u,u
SMILES,IL-1B inflam inh,MCF10A rereplic,DT40 TDP1 CPT,DT40 TDP1 no CPT,BCR signal inh,SW480 rereplic
COc1ccccc1CCNC(=O)c1ccc(NC(=O)CC2SC(N3CCCCC3)=NC2=O)cc1 (configuration not stated),n,n,n,u,n,n
O=C(Nc1ccc(Cl)cc1Cl)[C@@H]1CC=C[C@@H]2CCN(Cc3ccccc3)C(=O)[C@@H]21,x,x,10µM,u,x,x
CC1=NN(C(=O)c2ccc(Cn3cc([N+](=O)[O-])cn3)cc2)C(O)(C(F)(F)F)C1 (configuration not stated),n,n,1.8µM,3.7µM,n,n
COC(=O)Cc1ccc(NC(=S)N2CCN(CCO)CC2)cc1,n,n,n,n,x,n
COc1ccc(Oc2ncc3nc(-c4ccc(Cl)cc4)c(=O)n(C)c3n2)cc1,x,x,n,n,x,x
COc1ccc(OC)c(NC(=O)c2cccc(S(=O)(=O)N(Cc3ccccc3)c3ccccc3OC)c2)c1,n,u,6.5µM,u,n,n
Cn1cc(/C=C(\C#N)C(=O)Nc2ccccc2O)c2ccccc21,-62,n,u,18µM,u,n
Cc1ccc(Cl)cc1N1CCN(C(=O)CSc2nnc3n2C(C)(C)Cc2ccccc2-3)CC1,u,13µM,9.2µM,7.31µM,u,n
COc1ccc(-c2nc3ccc(Cl)cn3c2Cc2ccccc2C(F)(F)F)cc1OC,u,x,18µM,16µM,x,x
O=C(c1ccc(OC2CCN(Cc3ccccn3)CC2)cc1)N1CCCCO1,n,n,n,n,n,n
O=C(c1cc2ccccc2[nH]1)c1cc2cc(O)ccc2[nH]1,x,x,u,16µM,x,x
COc1ccc(CNCc2ccc3ccccc3c2)c(OC)c1,-68,n,16µM,16µM,u,n
COc1cccc(NC(=S)Nc2ccc(O)cc2)c1,n,n,n,n,n,n
O=c1c2sc3nc(N4CCOCC4)c4c(c3c2ncn1C(c1ccccc1)c1ccccc1)CCCC4,n,n,u,u,x,n
O=C(CSc1nnc(-c2ccc(S(=O)(=O)N3CCCC3)cc2)o1)NCc1ccccc1,n,n[0.0737 µM],23.1µM,18.4µM,n,u
N#CCCn1c(=O)c(-c2ccc(Cl)cc2)nc2cnc(N3CCOCC3)nc21,x,x,n,n,x,x
COc1cc(OC)c2c(c1)C(=O)OC2c1cc(OC)c(OC)cc1C (configuration not stated),x,x,u,11µM,x,x
CCN(CC)c1cc2c(cc1F)c(=O)c(S(=O)(=O)c1ccccc1)cn2Cc1ccccc1,x,x,15µM,16µM,x,x
CC(C)NC[C@@H](O)COc1ccc(COCCOC(C)C)cc1,x,x,n,n,x,x
CCC(CC)NCc1ccc(OC)cc1OC,n,n,n,n,n,n
N#Cc1ccc(-c2ccco2)nc1SCc1ccccc1,n,u,u,u,u,u
Nc1cc(N)[nH]c(=S)n1,x,x,n,n,x,x
CCC(=O)c1c[nH]c(C(=O)NCc2ccco2)c1,n,n,n,n,n,n
COc1cc(CNCc2cccs2)ccc1OCc1ccccc1,n,n,n,n,n,n
COC(=O)[C@@]1(Sc2ccc(C)cc2)CC(=O)N[C@@H]1c1ccc(Br)cc1,n,x,n,n,x,x
COc1ccc(/C=N/n2c(-c3ccc(C)cc3)n[nH]c2=S)cc1OC,-51,n,u,u,n,n
